Sampled rows, rich in hits. Any-hit rate of the full collection: about 2.9%.
PLCg1 inh: PLC-gamma1 enzyme inhibitors, primary screen, biochemical, fluorescence, purified enzyme | 1-phosphatidylinositol 4,5-bisphosphate phosphodiesterase gamma-1 (Homo sapiens), P19174 | fluorogenic substrate | inhibition, % at 12.2 µM | actives 0.84% (n = 370,000) | AID 720700, 2013; in the data active = inhibition above about 9.5%
PLCb3 inh: human PLC-beta3 inhibitors, primary screen, biochemical, fluorescence | Purified PLC-beta3, fluorogenic substrate | actives 0.18% (n = 370,000) | 1-phosphatidylinositol 4,5-bisphosphate phosphodiesterase beta-3 (Homo sapiens), Q01970 | inhibition, % at 12.2 µM; in the data active = inhibition above about 11%;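 note: 0% = median of compound wells on plate and 100% = full blocker control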
ADAM10 inh: human ADAM10 inhibitors, primary screen, biochemical, QFRET, HTS. AID 720582, 2013. Disintegrin and metalloproteinase domain-containing protein 10 (Homo sapiens), O14672. inhibition, % at 7 µM. actives 0.62% (n = 370,000). recombinant ADAM10, EDANS/DABCYL FRET peptide cleavage, 3 h;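 active = inhibition above a per-campaign cutoff equal to the mean of compounds falling between control-based bounds plus 3 SD, cut at about 20% in these data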;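 note: 0% = DMSO wells while the 100% control is not disclosed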
ADAM17 inh: ADAM17 inhibitors, primary screen, biochemical, QFRET; AID 720648, 2013; Disintegrin and metalloproteinase domain-containing protein 17 (Homo sapiens), P78536; recombinant ADAM17, EDANS/DABCYL FRET peptide cleavage; inhibition, % at 6.95 µM; actives 0.83% (n = 370,000);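 active = inhibition above the mean of compounds lying between control limits plus 3 SD, set per campaign, cut at about 8.5% in these data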;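 note: 0% = DMSO-only wells as the low control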
proKLK7 act: proKLK7 zymogen activators, primary screen, biochemical, fluorescence intensity; Kallikrein-7 (Homo sapiens), P49862; purified proKLK7, EDANS-DABCYL substrate fluorescence; 100% is mature enzyme control, 0% vehicle; activation, % at 7 µM; actives 0.9% (n = 370,000);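 active = activation above the mean of all tested compounds plus 3 SD, computed per campaign excluding outliers beyond control limits, cut at about 13% in these data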
Target sequence (P49862 whole entry, looked up): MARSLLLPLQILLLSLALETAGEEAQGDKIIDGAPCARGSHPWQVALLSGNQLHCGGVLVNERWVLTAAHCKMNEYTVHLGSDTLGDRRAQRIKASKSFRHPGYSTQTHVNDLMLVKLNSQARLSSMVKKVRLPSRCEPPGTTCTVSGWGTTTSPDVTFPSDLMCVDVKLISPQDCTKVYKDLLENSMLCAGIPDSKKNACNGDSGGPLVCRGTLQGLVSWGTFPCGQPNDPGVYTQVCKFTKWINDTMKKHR
proKLK7 act conf: proKLK7 zymogen activators, confirmation, biochemical, fluorescence intensity, triplicate; shares compounds with proKLK7 act; purified proKLK7, EDANS-DABCYL substrate fluorescence; scaled: vehicle 0, mature enzyme 100; activation, % at 7 µM; actives 68% (n = 3,200); AID 686949, 2013;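 active = activation, as change over the incubation, above the mean of all tested compounds plus 3 SD, cut at about 13% in these data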
EDANS interfere: EDANS-DABCYL substrate optical interference, artefact control for kallikrein-7 zymogen activator project, biochemical, fluorescence intensity, high throughput. shares compounds with proKLK7 act. no enzyme, 4 h; solvent 0%, active enzyme control 100%. activation, % at 7 µM. actives 80% (n = 3,200);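 active = activation above the all-compound mean plus 3 SD, ignoring values outside control-based bounds, cut at about 4.8% in these data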;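 note: value is the 4 h activation minus the activation read at time zero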
K7 EDANS ctr: EDANS fluorescence interference in dose response, no enzyme. shares compounds with proKLK7 act. EDANS-DABCYL peptide fluorescence interference. EC50, µM. actives 20% (n = 250). AID 720493;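 active = compounds that raise the fluorescence signal in this interference counterscreen, with EC50 at or below 10 µM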;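 note: intact quenched peptide substrate alone read at 355 nm excitation and 520 nm emission; signal is fluorescence gain from T0 to T4 after four hours at room temperature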
Starred values were filed as active, the others as inactive.

`Cc1ccc(S(=O)(=O)N2CCCC2c2cccc3[nH]cc(C)c23)cc1` (stereo not drawn) gave PLCg1 inh -1, PLCb3 inh 1, ADAM10 inh 0, ADAM17 inh 2 and proKLK7 act 0.
Cc1c(C)c2c(OCC(=O)NCC(=O)NCC(=O)O)cc3c(c2oc1=O)CCC(C)(C)O3 was read as PLCg1 inh inactive, PLCb3 inh inactive, ADAM10 inh inactive, ADAM17 inh inactive, proKLK7 act 57*, proKLK7 act conf 79* and EDANS interfere 79*.
`CN(C)S(=O)(=O)n1cc(/C=C(\NC(=O)c2ccccc2Cl)C(=O)N2CCOCC2)c2ccccc21` gave PLCg1 inh -2, PLCb3 inh -8, ADAM10 inh -1, ADAM17 inh -4 and proKLK7 act 0.
`CC(=O)c1ccc(-c2ccc(C(=O)N(C)Cc3nc4ccccc4c(=O)[nH]3)o2)cc1` gave PLCg1 inh -258, PLCb3 inh -324, ADAM10 inh inactive, ADAM17 inh -440, proKLK7 act 26*, proKLK7 act conf -2 and EDANS interfere -12.
COCCCn1c(=S)[nH]c2ccc(N3CCOCC3)cc2c1=O was read as PLCg1 inh inactive, PLCb3 inh inactive, ADAM10 inh -235, ADAM17 inh -64, proKLK7 act 58*, proKLK7 act conf 30* and EDANS interfere 49*.
CC(C)[C@@H]1NC(=O)[C@H]2C[C@@]3(c4ccccc4)c4ccccc4N[C@H]3N2C1=O was read as PLCg1 inh -1, PLCb3 inh -5, ADAM10 inh -11, ADAM17 inh -2 and proKLK7 act -1.
O=C(Cn1nc2n(c1=O)-c1ccccc1SC2)N/N=C/c1ccncc1 was read as PLCg1 inh -1, PLCb3 inh -5, ADAM10 inh -1, ADAM17 inh -5 and proKLK7 act 0.
For COc1cc(/C=C/C(=O)OCC(=O)N(C)C2CCS(=O)(=O)C2)ccc1OC(F)F (stereo not drawn) the results were PLCg1 inh -12, PLCb3 inh -24, ADAM10 inh -47, ADAM17 inh -13 and proKLK7 act 0.
For Cc1c(O)ccc2c3c(c(=O)oc12)CCC(C)C3 (stereo not drawn) the results were PLCg1 inh inactive, PLCb3 inh inactive, ADAM10 inh inactive, ADAM17 inh inactive, proKLK7 act 39*, proKLK7 act conf 63* and EDANS interfere 84*.
Cc1cccc(-n2c(SCC(=O)N3CCCC3)nc3n[nH]c(C)c3c2=N)c1 was read as PLCg1 inh -7, PLCb3 inh -9, ADAM10 inh 4, ADAM17 inh -3, proKLK7 act 30*, proKLK7 act conf 70*, EDANS interfere 43* and K7 EDANS ctr inactive.
`O=C1NCCN1CCN1C(=O)c2ccccc2NC1c1ccccc1` (stereo not drawn) gave PLCg1 inh inactive, PLCb3 inh inactive, ADAM10 inh inactive, ADAM17 inh inactive, proKLK7 act 20*, proKLK7 act conf 30* and EDANS interfere 33*.
`Cc1ccc(Sc2ncccc2COC(=O)Nc2c(C)cccc2C)cc1` gave PLCg1 inh 7, PLCb3 inh 5, ADAM10 inh 16, ADAM17 inh 7 and proKLK7 act 0.
For C=CCN1[C@H](CC(C)C)COc2cc(N3CCSCC3)ccc2S1(=O)=O the results were PLCg1 inh -3, PLCb3 inh -2, ADAM10 inh -2, ADAM17 inh -6 and proKLK7 act 1.
O=C(O)C1(c2ccccc2)CCN(S(=O)(=O)c2ccc(F)c(F)c2)CC1 was read as PLCg1 inh 3, PLCb3 inh -5, ADAM10 inh 0, ADAM17 inh -5 and proKLK7 act 0.
For Cc1nc2ccc(-c3nc4ccc(N)cc4[nH]3)cc2[nH]1 the results were PLCg1 inh inactive, PLCb3 inh inactive, ADAM10 inh inactive, ADAM17 inh inactive, proKLK7 act 37*, proKLK7 act conf 69* and EDANS interfere 66*.
Screening COCCCNC(=O)C1CCN(C(=O)c2oc3cc4sc(N(C)C)nc4cc3c2C)CC1 returned PLCg1 inh -495, PLCb3 inh inactive, ADAM10 inh -228, ADAM17 inh -93, proKLK7 act 21*, proKLK7 act conf -5 and EDANS interfere -4.
`O=S1(=O)c2c(cccc2N2CCSCC2)Oc2ccccc2CN1Cc1cn(Cc2ccccc2C(F)(F)F)nn1` gave PLCg1 inh -6, PLCb3 inh -11, ADAM10 inh 4, ADAM17 inh 8 and proKLK7 act -5.
CN(C)Cc1c(O)ccc2c(=O)c(-c3ccc(Cl)cc3)coc12 was read as PLCg1 inh inactive, PLCb3 inh inactive, ADAM10 inh inactive, ADAM17 inh -275, proKLK7 act 33*, proKLK7 act conf 39* and EDANS interfere 37*.
`CCN1CCN(c2nc(N)c([N+](=O)[O-])c(Nc3ccc(C)c(C)c3)n2)CC1` gave PLCg1 inh 2, PLCb3 inh 0, ADAM10 inh 3, ADAM17 inh 0 and proKLK7 act 0.
`CN1CCN(c2c(F)cc3c(=O)c(C(=O)O)cn4c3c2OCN4C)CC1` gave PLCg1 inh inactive, PLCb3 inh inactive, ADAM10 inh -351, ADAM17 inh -127, proKLK7 act 60*, proKLK7 act conf 21* and EDANS interfere 30*.
COc1ccc(OCC(=O)Nc2ccc(NC(=O)c3cccs3)c(OC)c2)cc1 was read as PLCg1 inh 4, PLCb3 inh -5, ADAM10 inh -6, ADAM17 inh 0 and proKLK7 act 0.
Screening CCOCCCn1c(=NC(C)=O)c(C(=O)OCC)cc2c(=O)n3ccccc3nc21 returned PLCg1 inh -17, PLCb3 inh -30, ADAM10 inh -159, ADAM17 inh -35 and proKLK7 act 2.
For Cc1oc2cc(O)ccc2c(=O)c1N1C(=O)c2ccccc2C1=O the results were PLCg1 inh -207, PLCb3 inh -291, ADAM10 inh inactive, ADAM17 inh -261, proKLK7 act 344*, proKLK7 act conf 298* and EDANS interfere 301*.
